# In the library only some 3.6% were active in any assay of this set; here they are far more common.
# mHTT CaM bind = inhibitors of human mutant huntingtin-calmodulin interaction | AlphaScreen His-mHTT/GST-CaM binding, luminescence | inhibition, % at 15 µM | actives 3.6% (n = 190,000);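 also: 0% = both proteins with DMSO and 100% = one protein alone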
# Pf apPOL inh = Pf-apPOL DNA polymerase inhibition; Recombinant Pf-apPOL, molecular beacon fluorescence, 1.5 h; inhibition, % at 10 µM; actives 0.25% (n = 210,000); AID 1794808
# The depositor's hits bear a star; nt = no result shown. Rule as the data show it: active = inhibition above about 50%; inactive = the rest.
SMILES,mHTT CaM bind,Pf apPOL inh
COc1cc(OC)c2c(-c3ccccc3)cc(=O)oc2c1C(CCN1CCOCC1)c1ccc2c(c1)OCO2 (stereo not drawn),84.2*,-4.7
O=C(c1ccc2ncccc2c1)N1CCc2nc3cc(-c4ccccc4)[nH]n3c(=O)c2C1,99.1*,96.0*
O=c1c2ccccc2ncn1CCOc1ccc(Cl)c(Cl)c1,-1.6,-10.4
CC(=O)c1ccc(N2CCN(Cc3ccccc3[N+](=O)[O-])CC2)cc1,9.4,-2.2
COc1ccccc1CN1CCc2nc(Nc3ccc4c(c3)OCCO4)ncc2C1,32.9,-2.9
COc1cc(/C=C2/C=C(c3ccc(C(C)C)cc3)OC2=O)cc(OC)c1OC,17.0,-10.4
O=C1N=C(N2CCCC2)S/C1=C/C=C/c1ccccc1,76.0*,-1.5
CCCN(CCC)S(=O)(=O)c1ccc(C(=O)Nc2nnc(-c3ccc(F)cc3)o2)cc1,6.0,-23.7
CCCC(C(=O)O)N1C(=O)C(=Cc2ccccc2OC)SC1=S (stereo not drawn),60.0*,-60.2
CCOc1ccc(NS(=O)(=O)c2ccc(N=Cc3ccc(N(C)C)cc3)cc2)cc1,0.0,-9.8
COc1cc(OC)c2ccc(=O)oc2c1C(CCN1CCCC1)c1ccc2c(c1)OCO2 (stereo not drawn),17.3,-9.1
CNc1nc2c(C)cccn2c(=O)c1C=Nc1ccccc1,9.0,10.8
COc1ccccc1CCN1C(=O)CCC1(C)C(=O)NC1CCCC1 (stereo not drawn),-0.6,-0.3
COc1ccc(-c2cn3c(C(=O)NCc4cccs4)csc3n2)cc1,10.3,-3.0
Cn1c2ccc(Br)cc2c2nnc(SCN3C(=O)c4ccccc4C3=O)nc21,-2.0,-3.0
CCCN1CCN(C(=O)c2cc3c(n2C)CCN(Cc2ccc(C)cc2)C3)CC1,44.3,-1.3
CCc1nn(-c2ccc(Cl)c(Cl)c2)c(CC)c1C(=O)N1CCN(CC)CC1,65.9*,-9.6
CN1CCN(c2cc(Oc3cccc(F)c3)ncn2)CC1,3.0,-1.8
CCOc1sc2nc(C)n(CC(=O)Nc3cc(OC)cc(OC)c3)c(=O)c2c1C,6.0,-1.3
COCCc1nc(C2CCCN(C(=O)c3cccnc3)C2)n[nH]1 (stereo not drawn),0.5,-1.4
CCN(CC)c1ccc(Nc2nc(-c3ccccn3)cs2)cc1,100.3*,-3.8
COc1cccc(C(=O)N2CCC(n3nc(-c4ccsc4)ccc3=O)CC2)c1,100.1*,-1.7
CCc1cc2c(=O)c(-c3ccc4c(c3)OCCO4)coc2cc1OC(C)=O,-4.1,-2.7
N#C/C(=C\c1cn(Cc2ccc(Cl)cc2)c2ccccc12)c1nn(CCO)c(N)c1C#N,69.0*,-2.4
O=C(CCC1CCCC1)NCc1ccc2[nH]c3c(c2c1)CCCC3,100.2*,-15.2
SMILES,mHTT CaM bind,Pf apPOL inh
Cn1cc(CC(=O)Nc2ccc3cn[nH]c3c2)c2ccccc21,11.6,3.0
CCN1CCN(Cc2c(O)ccc3c2OC(=Cc2cc(Cl)cc4c2OCOC4)C3=O)CC1,54.9*,8.4
O=C(CN1CCC(c2nc(-c3ccccc3Cl)no2)CC1)Nc1ccccc1Cl,-15.4,-6.0
O=C(c1ccc(-c2cccnc2)nc1)N1CCN(c2ccc(Cl)cc2)CC1,0.4,-5.1
O=C(c1ccncc1)N1CCC(c2nc(-c3ccccc3)no2)C1 (stereo not drawn),-4.7,1.8
Cc1cccc(N2CCN(C(=O)C3CCN(c4nccc(C)n4)CC3)CC2C)c1 (stereo not drawn),1.0,-1.8
O=C(Nc1ccccc1C(=O)NC1CCCCC1)c1ccc(Cl)cc1Cl,-2.5,-3.1
N#CC1=C(S)NC(O)(c2ccccc2)C([n+]2ccc3ccccc3c2)C1c1ccncc1 (stereo not drawn),38.0,0.0
O=C1C=CC(=NS(=O)(=O)c2ccc(Br)cc2)C=C1,24.0,-5.5
Cc1ccc(-c2nc(C(=O)NC3CCN(Cc4ccccc4)CC3)cs2)n1C,75.2*,-2.9
O=C(Nc1ccc2c(c1)OCO2)N1CC2CCCN2c2ccccc21 (stereo not drawn),80.9*,-2.4
COCCN=C1Nc2ccccc2NC12CCCN(C(=O)c1cc(-c3ccccc3)n[nH]1)C2 (stereo not drawn),66.9*,-3.5
CCN1Cc2nnn(Cc3ccccc3)c2-c2cc(F)ccc2S1(=O)=O,94.4*,-3.1
COc1cc([N+](=O)[O-])cc2c1OC1(C=C2)N(C)c2ccc([N+](=O)[O-])cc2C1(C)C (stereo not drawn),13.0,0.9
COc1cc(/C=C2\C(=O)ON=C2C)cc(Br)c1OCc1ccc(F)cc1,46.0,8.2
COc1ccc(NC(=O)N2CCC(Cc3nc4cccnc4n3CC(C)C)C2)cc1 (stereo not drawn),7.2,-4.8
Cc1ccnc(NC(=O)Nc2ccc(F)cc2)c1,-0.9,-8.5
Cc1nc2ccc(NC(=O)N3CCCC3)cc2nc1C,-0.5,1.0
COc1ccc(Br)cc1C=C1Oc2c(ccc(O)c2CN2CCN(CCO)CC2)C1=O,24.8,-1.2
O=C(Nc1nnc(-c2ccc(Br)s2)o1)c1cccs1,6.2,-27.4
Cc1ccc(-n2c(=O)n(CC(=O)Nc3ccc(C)cc3C)c3cccnc32)cc1,-4.9,5.2
O=C(NCc1ccco1)C(=O)Nc1ccc(Cl)c(C(F)(F)F)c1,0.0,-0.2
